DT40 TDP1 CPT: growth inhibition of DT40 Tdp1-/-;hTDP1 cells with camptothecin (screen for TDP1 inhibitors); chicken DT40 Tdp1-/-;hTDP1 cells + 20 nM CPT, ATP luminescence, 48 h; Potency, µM (highest dose often 46.2 µM), without a hit: at the highest dose activity change, negative = growth inhibition, actives largely listed as inhibitors; actives 12% (n = 420,000); AID 686979; also: nearly all actives have a fitted effect of over 55% in size
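Chicken DT40 Tdp1-/- cells stably complemented with human TDP1 were seeded at 400 cells/well in medium containing 20 nM camptothecin, exposed to pin-transferred compounds, and grown at 37 °C for at least 48 hr. Viability was read as ATP luminescence.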
TDP1 block: blocks human tyrosyl-DNA phosphodiesterase 1. Q9NUW8. recombinant TDP1, AlphaScreen DNA substrate cleavage. Potency, µM (top dose mostly 130 µM), inactives show at the top dose activity change, negative = inhibition, actives largely listed as inhibitors. actives 0.28% (n = 350,000); also: nearly all actives have a fitted effect of over 40% in size
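Compounds were preincubated with Tdp1 (1 nM final) for 15 min at room temperature before substrate (15 nM final) started a 5 min reaction; beads (10 ug/ml final) were then added for 10 min before AlphaScreen detection.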
TDP1 cell noCPT: qHTS for Inhibitors of human tyrosyl-DNA phosphodiesterase 1 (TDP1): qHTS in cells in absence of CPT; DT40 Tdp1-/- hTDP1 cells, no CPT, ATP luminescence, 48 h; Potency, µM (top dose mostly 46.2 µM), without a hit: at the highest dose activity change, negative = growth inhibition, actives largely listed as inhibitors; actives 15% (n = 420,000); AID 686978, 2013; also: nearly all actives have a fitted effect of over 55% in size
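Stably hTDP1-transfected Tdp1-null chicken DT40 cells were treated with library compounds minus camptothecin and grown for at least 48 hr at 37 °C, after which cellular ATP was quantified by luminescence.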
VP16 counter: Gal4-VP16 reporter inhibition counter-screen. Drosophila S2 Gal4-VP16 UAS-luciferase, luminescence, 20 h. Potency, µM (doses to about 53.6 µM), inactives show at the highest dose activity, negative = inhibition, actives largely listed as inhibitors. actives 3.5% (n = 310,000). AID 2546;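 also: Gal4-VP16 expression switched on by copper sulfate through the metallothionein promoter; nearly all actives have a fitted effect of over 50% in size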
RORgamma inh: inhibitors of mouse ROR gamma transcriptional activity; P51450; Drosophila S2 Gal4-RORgamma UAS-luciferase reporter, 20 h; Potency, µM (titrated, usually from 53.6 µM), for inactives: at the top dose activity change, negative = inhibition, usual class: inhibitors; actives 5.4% (n = 310,000); AID 2551; also: nearly all actives have a fitted effect of over 60% in size
Target sequence (P51450 whole entry, looked up, the tested form may be a part): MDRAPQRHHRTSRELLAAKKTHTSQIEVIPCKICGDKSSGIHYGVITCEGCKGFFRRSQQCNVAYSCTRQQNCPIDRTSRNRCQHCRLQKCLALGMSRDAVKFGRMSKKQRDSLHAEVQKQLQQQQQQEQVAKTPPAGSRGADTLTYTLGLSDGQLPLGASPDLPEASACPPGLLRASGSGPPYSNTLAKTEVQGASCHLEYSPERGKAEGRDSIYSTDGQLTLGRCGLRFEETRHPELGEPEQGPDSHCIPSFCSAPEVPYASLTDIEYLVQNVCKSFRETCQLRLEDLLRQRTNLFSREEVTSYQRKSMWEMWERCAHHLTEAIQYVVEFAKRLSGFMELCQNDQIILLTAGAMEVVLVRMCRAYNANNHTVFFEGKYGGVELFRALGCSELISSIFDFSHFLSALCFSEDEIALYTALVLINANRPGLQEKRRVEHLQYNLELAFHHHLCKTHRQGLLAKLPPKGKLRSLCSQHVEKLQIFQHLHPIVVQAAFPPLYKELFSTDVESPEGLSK
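ROR gamma transcriptional activity was tracked as Gal4-UAS luciferase output in stably transfected Drosophila Schneider cells, with compound added 1 hr before 700 uM copper sulfate induction and a 20 hr ambient-temperature incubation.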
The depositor's hits bear a star; ? = inconclusive; nt = not tested or not shown; [ ] = another dose, or the depositor's remark. Sampled rows, rich in hits. Any-hit rate of the full collection: about 19%. Calls follow the shape of the dose curve; as a rule, active = well fitted curve in the direction sought with a large enough effect; inconclusive = small, poorly fitted or top-dose-only effect, or another doubt; inactive = no such curve, though single readings can be large; an effect the other way counts as inactive or inconclusive. % is scaled to controls: 0 for no effect and ±100 for the full control effect; potency is read from the fitted curve at half-maximal effect.

SMILES	DT40 TDP1 CPT	TDP1 block	TDP1 cell noCPT	VP16 counter	RORgamma inh
COc1ccc(C(C)C)cc1S(=O)(=O)NCc1ccccn1	-27%	2%	-9%	-9%	13µM*
Cc1nc2c(cnn2-c2ccccc2Cl)c(=O)n1-c1ccc(N2CCC(C)CC2)cc1	16µM*	1%	?	5%	40%
C/C(N)=C(/C#N)C(=O)CSc1nnc(SCc2ccc(Cl)cc2)s1	13µM*	nt	16µM*	?	-27%
COc1ccc(Nc2c(-c3ccc(N4CCOCC4)cc3)nc3ncccn23)cc1OC	-14%	12%	-25%	nt	nt
COc1ccc(CCNC(=O)c2ccc3c(c2)c(C)c(C)n3Cc2ccccc2)c(OC)c1OC	23µM*	11%	?	nt	nt
CCOc1ccccc1N(C)S(=O)(=O)c1ccc2c(c1)CC(C)N2C(=O)C1CC1 (stereo not given)	23µM*	2%	16µM*	-11%	2%
CCN1CCN(c2sc(S(C)(=O)=O)nc2S(=O)(=O)c2ccc(C)cc2)CC1	?	2%	15µM*	22%	2%
Cn1c(Cl)nc2ccccc21	6%	2%	0%	2%	-14%
CCOP(=O)(OCC)C(NC(C)=O)C(=O)c1ccccc1 (stereo not given)	-5%	5%	3.7µM*	4%	11%
CN1C[C@@H]2C[C@@H](c3cccn3-c3nccs3)N3CCC[C@@]23C1=O	3%	nt	-6%	0%	?
CC(C)=C1C2C=CC1C1C(=O)N(c3ccc4c(c3)OCO4)C(=O)C21 (stereo not given)	?	5%	21µM*	?	?
COc1ccc(OCc2cc(C(=O)N3CCCC(CO)C3)no2)c2ccccc12 (stereo not given)	?	8%	15µM*	17%	0%
CCCNC(=O)c1cc(C2CCCCN2C(=O)CCc2ccccc2)on1 (stereo not given)	1%	nt	1%	nt	nt
COc1ccc(C(=O)/C=C/C(=O)N(CC(=O)NC2CCCCC2)Cc2ccccc2OC)c(O)c1	1.6µM*	1%	2.1µM*	?	?
CC1CCCN(C(=O)COc2ccc(-c3ccccc3)cc2)C1 (stereo not given)	?	0%	15µM*	?	?
CC(C)(C)NC(=O)C(=O)N/N=C/c1ccc(F)cc1	10%	8%	-16%	-11%	-7%
N#Cc1nc(-c2ccc(Cl)cc2)oc1NCc1ccco1	?	5%	?	21%	?
O=C(CSc1ncnc2c1cnn2-c1cccc(Cl)c1)NCC1CCCO1 (stereo not given)	?	3%	15µM*	-18%	?
Cc1cccc(C)c1NC(=O)COc1ccc2c(C)c(Cc3ccccc3)c(=O)oc2c1C	16µM*	3%	?	?	2%
COc1ccc(C(=O)Nc2ccc(NC(=O)c3ccccc3F)cn2)cc1	0%	1%	-6%	-2%	16%
O=C(c1ccc2c3c(cccc13)CC2)C1CCCN(C(=O)c2ccc(=O)[nH]c2)C1 (stereo not given)	-10%	4%	-23%	-1%	17%
Cc1ccsc1C(=O)OC(C)C(=O)Nc1ccc(Cl)cn1 (stereo not given)	?	-5%	26µM*	nt	nt
NNC(=O)c1nc[nH]c1C(=O)Nc1ccccc1[N+](=O)[O-]	1%	8%	?	-16%	?
CN1CCN(C(=O)CCN2C(=O)/C(=C/c3ccccc3Cl)SC2=S)CC1	16µM*	6%	12µM*	-1%	18µM*
COC(=O)COC(=O)c1ccc(-n2nnnc2SC)cc1	1%	-3%	-4%	-17%	20%
SMILES	DT40 TDP1 CPT	TDP1 block	TDP1 cell noCPT	VP16 counter	RORgamma inh
Cc1ccnc(NS(=O)(=O)c2ccc(NC(=O)/C=C/c3cccs3)cc2)n1	-15%	5%	7%	-8%	23%
O=C(CN1CCOCC1)N/N=C/c1ccc(C(=O)O)cc1	-5%	-8%	19%	-7%	9%
CCc1ccc(CN(C)C(=O)CCc2nc3ccccc3n(-c3ccc(OC)cc3)c2=O)cc1	16µM*	6%	21µM*	?	2%
CCN(CC)S(=O)(=O)c1ccc2nc(NC(=O)c3cccnc3)sc2c1	21µM*	3%	?	nt	nt
COc1cccc(C(=O)Nc2ccc(NC(=O)c3ccc(C(C)(C)C)cc3)cc2)c1	16µM*	3%[2.28 µM]	10µM*	nt	nt
C=CCc1ccc(OCCCCOc2ccc(C(=O)O)cc2)c(OC)c1	8%	-8%	1%	-8%	34%
Cc1ccc(C(=O)/C=C/Nc2ccc(S(=O)(=O)Nc3cc(C)nc(C)n3)cc2)cc1	?	?	?	14%	-1%
COc1cc(NC(=O)C2=C(N3CCOCC3)/C(=C\c3ccc(N(C)C)cc3)CCC2)cc(OC)c1OC	7.3µM*	7%	2.9µM*	7%	?
CN(C)c1cccc(C(=O)NNC(=O)NC2CCCCC2)c1	12%	5%	6%	1%	-21%
O=C1C(NS(=O)(=O)c2ccc(Cl)cc2)=C(N2CCCCC2)C(=O)c2ccccc21	26µM*	1%	18µM*	?	-40%
O=C(Nc1cc(Cl)ccc1Cl)C1CC(=O)N(c2ccccc2)C1 (stereo not given)	-4%	-7%	-7%	0%	-34%
O=C(N/N=C1\CCCc2c1[nH]c1ccc(Cl)cc21)c1ccncc1	12µM*	-1%	10µM*	-9%	17%
CCOC(=O)c1cc(OCC(=O)NC(C)C(C)C)cc(C(=O)OCC)c1 (stereo not given)	-2%	0%	-19%	3%	-1%
CCC/C(=N\NC(=O)c1ccc(OC)c(OC)c1)c1ccccc1	-16%	5%	-29%	6%	-11%
CC(C)NC(=O)NC(=O)COC(=O)c1ccccc1O	1%	3%	-24%	-5%	-1%
COc1ccc(NC(=O)N(C)[C@H]2C[C@H]3c4[nH]c5ccc(-c6cccc(C)c6)cc5c4CCN3C[C@H]2[C@H](C)O)cc1	?	nt	16µM*	nt	nt
O=C(NCCS(=O)(=O)NCc1ccccc1Cl)c1ccc2c(c1)OCO2	-8%	0%	-27%	nt	nt
COc1cc(S(=O)(=O)N2CCN=C2c2ccccc2)ccc1F	?	5%	23µM*	-5%	1%
Cc1ccccc1CNc1ncnc2c1ncn2[C@@H]1O[C@H](CO)[C@@H](O)[C@H]1O	?	nt	12µM*	nt	nt

Screening results: PubChem, National Center for Advancing Translational Sciences (NCATS)
